# An excerpt weighted towards active compounds, which were near 4% of everything screened.
# KKLEB cytotox – counter-screen for CF NF-kB inhibitors: cytotoxicity; KKLEB CF airway cells viability, ATPlite luminescence, overnight; stronger effect = lower value; cells stimulated with P. aeruginosa culture filtrate; activity change (cytotoxicity), % at 5 µM; 360,000 tested, 0.36% active; AID 602141;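 active means corrected activity change at or below -50% at 5 µM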
# Peg3 prom inh-1 – reduces Peg3 promoter-driven luciferase expression in HeLa. inhibition, % at 20 µM. HeLa PEG-Prom luciferase reporter, luminescence, overnight. 360,000 tested, 1.7% active;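 active means inhibition of at least 50% at 20 µM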
# TWEAK-Fn14 inh – inhibitors of TWEAK-Fn14 interaction signaling; TWEAK-stimulated Fn14 reporter cells, luciferase luminescence, 8 h; inhibition, % at 10 µM; 360,000 tested, 2% active; in the data active means inhibition above about 50%
# HIF-2a block – inhibitors of HIF-2a. inhibition, % at 18.8 µM. 360,000 tested, 0.72% active. 786-0 RCC cells HIF-2a reporter, luciferase luminescence, overnight. AID 624352;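 active means inhibition of the luminescence signal of 40% or more relative to plate controls, in a single-dose primary screen at 18.75 µM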
# CF NFkB inh – blocks PAF-induced NF-kB reporter in cystic fibrosis cells | KKLEB NF-kB-GFP reporter, GFP fluorescence overnight | inhibition, % at 5 µM | 360,000 tested, 0.86% active | AID 588850;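 active means at least 50% inhibition at 5 µM, scaled per plate between neutral and stimulator controls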;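 further: PAF is a Pseudomonas aeruginosa culture filtrate used as stimulus; plate controls were PAF-stimulated DMSO wells for no effect and unstimulated DMSO wells for full effect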
# TROY NFkB inh – inhibitors of TROY-dependent NF-kB signaling | Q293 LMP1-TROYcd NF-kB luciferase reporter, 4 h | inhibition, % at 10 µM | 360,000 tested, 0.98% active | AID 1347056;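 active means compounds whose plate-normalised and pattern-corrected inhibition of the luciferase reporter signal at the single screening dose is 50% or more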
# Peg3 prom inh-2 – Peg3 promoter inhibition confirmation. shares compounds with Peg3 prom inh-1. HeLa PEG-Prom luciferase reporter, luminescence, overnight. inhibition, % at 20 µM. 1,300 tested, 84% active;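 active means at 20 µM dose, 40% or more inhibition averaged across four replicates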
# * marks the source's active call; other numbers are inactive results; nt = not tested or not shown; ! = a repeat was not active.
SMILES,KKLEB cytotox,Peg3 prom inh-1,TWEAK-Fn14 inh,HIF-2a block,CF NFkB inh,TROY NFkB inh,Peg3 prom inh-2
COC(=O)C1=C(CN2CCCc3ccccc32)NC(=O)NC1c1ccc(F)cc1 (configuration not stated),-4,81*,85*,63*,-29,64*,67*
COc1ccc(CCNc2ccc(C(=O)O)cc2[N+](=O)[O-])cc1OC,-3,2,9,12,0,-14,nt
CCn1cc(C(=O)NCCC(C)C)c(=O)c2cc(F)c(N3CCN(C(=O)c4ccco4)CC3)cc21,-17,64*,33,12,7,21,49*
Fc1ccc(Nc2nc(-c3ccncc3)nc3ccccc23)cc1F,-9,54*,-27,10,-21,6,33
CC1=CC(C)[C@H](/C=N/n2c(=O)[nH]c3c([nH]c4ccc(Br)cc43)c2=O)C(C)C1 (some centres not stated),-18,93*,14,12,11,21,55*
CCN(Cc1ccccc1)S(=O)(=O)c1ccc(C(=O)N(CCCN(C)C)c2nc3cc4c(cc3s2)OCCO4)cc1,-3,53*,6,-42,-10,16,72*
Cc1ccc(S(=O)(=O)N2CCCCC2)cc1C(=O)N(C)CC(=O)Nc1ccc(Cl)c(C(F)(F)F)c1,-23,53*,22,21,4,32,56*
CCOC(=O)c1c(NC(=O)c2ccc(S(=O)(=O)N3CCOCC3)cc2)sc2c1CC(C)(C)NC2(C)C,-13,53*,-16,13,28,0,9
O=C1CCC(=O)N1CC(=O)N(c1ccccc1)c1ccccc1,5,6,-2,4,-3,-2,nt
O=S(=O)(c1cc(Cl)ccc1Cl)N1CCc2ccccc21,-7,27,-2,27,4,14,nt
CCN1CCN(Cc2ccc(NC(=O)c3cc(NC(=O)c4ccno4)cc(OC)c3)cc2C(F)(F)F)CC1,-4,62*!,7,-26,9,-10,48*
Nc1cccc(-c2nc3ncccc3o2)c1,16,-68,-16,-132,-26,-4,nt
C=CCN=C1NN=C(c2cc(C)n(CC=C)c2C)CS1,1,74*,47,58*,4,14,82*
O=C1C=C(c2ccoc2)N2CCC[C@H]2C1,16,-1,-4,2,-9,-6,nt
CCc1ccc(NC(=S)N2CCN(c3cccc(OC)c3)CC2)cc1,-1,20,14,1,11,15,nt
c1nc(NCc2ccc3c(c2)OCO3)c2cc(-c3ccc4c(c3)OCCO4)ccc2n1,8,-12,-10,-6,10,21,nt
CC(C)(C)c1ccc(OCCCNCc2ccccc2)cc1,-10,112*,-1,13,8,-1,61*
O=C(CCCN1C(=O)/C(=C/c2cccc(Br)c2)SC1=S)Nc1cccnc1,-9,76*,31,49*,25,5,96*
Cc1c(C(=O)N2CCOCC2)sc(NC(=O)C(C)C)c1C#N,-4,-3,8,7,4,-7,nt
CC1CCCCN1CCNC(=O)c1ccc2c(=O)n(Cc3ccc(Cl)cc3)c(=S)[nH]c2c1 (configuration not stated),-12,102*,-41,2,-4,-45,98*
COc1cccc(/C=N/Nc2ccc(C(=O)O)cc2)c1O,7,101*,103*,95*,0,84*,94*
Cc1ccc(-c2nn3c(-c4ccco4)nnc3c3ccccc23)cc1S(=O)(=O)NCC1CCCO1 (configuration not stated),-6,56*,19,5,-113,0,32
Cc1cc(NC(=O)c2cccc(S(=O)(=O)N(C)C)c2)n(-c2ccccn2)n1,-15,21,26,-23,-36,-4,nt
O=c1cc2oc3cc(O)c(O)cc3c(-c3ccccc3[N+](=O)[O-])c-2cc1O,-20,60*,45,17,12,37,75*
COc1ccc(C(CC(=O)c2ccccc2)CC(=O)c2ccccc2)cc1,-1,-2,-24,-46,1,-23,nt
SMILES,KKLEB cytotox,Peg3 prom inh-1,TWEAK-Fn14 inh,HIF-2a block,CF NFkB inh,TROY NFkB inh,Peg3 prom inh-2
COc1ccc(C(CCN2CCCC(C)C2)c2c(OC)cc(OC)c3c(C)cc(=O)oc23)cc1 (configuration not stated),-24,-24,3,-2,-19,-14,nt
CCc1ccc([C@@H]2C[C@H]3[C@@H](CN2S(=O)(=O)c2ccc(C)cc2)C(=O)C[C@@H](c2ccccc2F)N3S(=O)(=O)c2ccc(C)cc2)cc1,-7,6,-7,7,5,0,nt
NC(=O)c1nsc(C(=O)N(c2cccc(O)c2)C(C(=O)NC2CCCC2)c2ccc(Cl)cc2)c1N (configuration not stated),3,31,18,4,3,22,nt
Cn1c(=O)c(Oc2cc(Cl)cc(Cl)c2)nc2ccccc21,-10,68*,-13,13,10,-17,36
O=C(Nc1ccccc1Cl)c1cc(C2CCCN(C(=O)c3cccc(O)c3)C2)on1 (configuration not stated),5,-61,-10,-44,-6,4,nt
Cc1ccccc1NC(=O)Nc1nc2ccc(S(C)(=O)=O)cc2s1,-27,-83,-72,-130,21,-26,nt
CCN(CC)C(=O)C1CCCN(C(=O)c2ccc3nc(-c4cccc(OC)c4)oc3c2)C1 (configuration not stated),9,-81,-6,-139,-14,-42,nt
Cc1n[nH]c(C)c1S(=O)(=O)N1CCCC(C(=O)O)C1 (configuration not stated),14,-10,5,7,-5,19,nt
CC(C)(C)c1ccc(CN2N=Nc3ccccc3S2(=O)=O)cc1,-22,94*,29,3,47,-16,55*
CC(=O)c1ccccc1-c1csc2ncnc(Sc3nnnn3C)c12,-27,54*,33,8,43,-11,7
Cc1ccc(C(C[N+](=O)[O-])Sc2ccc(N)cc2)cc1 (configuration not stated),-3,106*,-15,36,-11,-36,97*
CC(NS(=O)(=O)OCC(Cl)(Cl)Cl)c1ccc(C(C)(C)C)cc1 (configuration not stated),0,56*,12,25,28,-17,49*
CC(C)n1cc(CN2CCC(C(=O)Nc3cccc(-c4cccc(Cl)c4)c3)CC2)cn1,-19,111*,-19,16,12,6,98*
O=C(Nc1nc2ccccc2[nH]1)c1ccccc1F,-30,93*,102*,75*,8,84*,81*
CS(=O)(=O)c1ccc(C(=O)NCCN2C(=O)S/C(=C\c3cccnc3)C2=O)cc1[N+](=O)[O-],-68*,99*,83*,8,78*,15,54*
Cc1ccc2nc(N(CCCN(C)C)C(=O)c3ccc4c(c3)CCCC4)sc2c1,-33,108*,8,4,24,0,98*
Cc1ccc(S(=O)(=O)N2C[C@H]3C(=O)C[C@@H](c4cccc(Cl)c4)N(S(=O)(=O)c4ccc(C)cc4)[C@H]3C[C@H]2c2cccc(Cl)c2)cc1,0,1,4,3,19,3,nt
